# Assay outcomes from PubChem.
# Most compounds without a hit are left out; they make up all but 3.4% or so of the library.
# GPR151 activ = activators of human GPR151; Q8TDV0; PathHunter beta-arrestin GPR151 cells, luminescence; actives 1% (n = 650,000); AID 1508602; activation, % at 11.2 µM; in the data active means activation above about 4.9%;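 further: 0% = median of compound wells and 100% = cells with positive control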
# TEAD-YAP inh = TEAD-YAP interaction inhibition; actives 1.4% (n = 640,000); HEK-TIYL cells, TEAD-Gal4/YAP UAS-luciferase luminescence; inhibition, % at 9.12 µM; in the data active means inhibition above about 32%;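 further: 0% = median of test compound wells and 100% = reference inhibitor wells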
# FBW7 activator = activators of human E3 ligase FBW7; AlphaScreen FBW7–phospho-cyclin E peptide binding, activator screen; actives 0.13% (n = 650,000); Q969H0; normalized activity (activation), % at 26.1 µM; in the data active means normalized activity above about 1.9%;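 further: purified mutant Fbw7 with reduced substrate affinity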
# Target sequence (Q969H0 whole entry, looked up): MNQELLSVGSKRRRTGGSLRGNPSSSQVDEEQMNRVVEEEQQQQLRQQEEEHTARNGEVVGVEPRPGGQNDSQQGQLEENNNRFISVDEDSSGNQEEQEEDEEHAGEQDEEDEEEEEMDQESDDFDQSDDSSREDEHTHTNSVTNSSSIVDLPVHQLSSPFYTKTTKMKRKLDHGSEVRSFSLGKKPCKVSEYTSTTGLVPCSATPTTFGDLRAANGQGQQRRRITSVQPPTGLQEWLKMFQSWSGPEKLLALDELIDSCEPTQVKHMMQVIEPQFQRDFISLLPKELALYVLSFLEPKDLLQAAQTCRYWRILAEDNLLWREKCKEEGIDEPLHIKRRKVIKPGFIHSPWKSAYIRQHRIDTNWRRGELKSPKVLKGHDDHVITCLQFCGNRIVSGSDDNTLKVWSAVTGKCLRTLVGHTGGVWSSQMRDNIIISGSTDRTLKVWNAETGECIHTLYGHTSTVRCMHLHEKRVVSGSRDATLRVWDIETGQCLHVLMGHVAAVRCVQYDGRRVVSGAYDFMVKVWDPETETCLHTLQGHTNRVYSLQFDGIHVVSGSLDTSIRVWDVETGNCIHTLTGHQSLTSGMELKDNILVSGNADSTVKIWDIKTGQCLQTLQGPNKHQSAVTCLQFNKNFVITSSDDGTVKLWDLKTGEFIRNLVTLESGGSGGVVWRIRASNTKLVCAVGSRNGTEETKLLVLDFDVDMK
# MITF primary = blocks human microphthalmia-associated transcription factor. AlphaScreen MITF homodimerization, bead proximity signal. inhibition, % at 2.6 µM. actives 0.91% (n = 650,000). AID 1259374; in the data active means inhibition above about 50%;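 further: 0% = vehicle wells with protein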
# MITF confirm = human MITF inhibition, confirmation; shares compounds with MITF primary; AlphaScreen MITF homodimerization, biotin/His-MITF beads; inhibition, % at 2.6 µM; actives 16% (n = 4,700); AID 1259372;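 active means inhibition above a cutoff derived from the DMSO control wells, cut at about 28% in these data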;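 further: 0% = MITF dimer wells with DMSO only; inhibitors lower the bead chemiluminescence by keeping MITF from dimerizing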
# AlphaScreen DR = AlphaScreen optical interference, dose response counter-screen. AlphaScreen optical interference counterscreen, cell-free. shares compounds with MITF primary. actives 6% (n = 480). IC50, µM; call rule not given here
# AS interf ctr = optically interferes with AlphaScreen signal; shares compounds with MITF primary; LysRS AlphaScreen counterscreen, signal interference, triplicate; inhibition, % at 2.6 µM; actives 7.6% (n = 4,700); AID 1259376;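 active means inhibition above a cutoff derived from the DMSO control wells, cut at about 30% in these data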
# * hit, by the source's call; · = not tested or not shown.
SMILES,GPR151 activ,TEAD-YAP inh,FBW7 activator,MITF primary,MITF confirm,AS interf ctr,others
COc1ccc(NC(=O)CN(C)CC(=O)Nc2ccccc2SC)cc1,2,-3,0,75*,4,12,
N#C/C(=C/c1ccc2c(c1)OCO2)c1nn(CCO)c(N)c1C#N,0,-46,0,5,·,·,
Fc1ccccc1N1CCN(CC2CC3C=CC2C3)CC1 (configuration not stated),1,-9,0,30,·,·,
CCOc1ccc(NC(=O)C2CC(=O)N(CC)C(=Nc3ccc(OC)cc3)S2)cc1 (configuration not stated),-1,5,0,15,·,·,
CCOC(=O)C1=CN(c2cc(C)cc(C)c2)C=C(C(=O)OCC)C1c1cc(OC)c(OC)c(OC)c1,0,2,0,-12,·,·,
Cc1ccc(C(=O)N/C(=C\c2ccco2)C(=O)NCCCn2ccnc2)cc1,0,-8,0,74*,38*,53*,
O=S(=O)(O)CCC[N+]1=C(/C=C/Nc2ccccc2)SCC1,0,-5,1,-12,·,·,
C=CCNCCOCCOc1c(C)cccc1C(C)(C)C,-1,-8,0,68*,-7,-6,
CCOC(=O)c1cnc(-n2[nH]c(C)c(Cc3ccccc3)c2=O)[nH]c1=O,1,1,0,96*,87*,100*,
CCOC(=O)C1CCCCN1C1=NS(=O)(=O)c2ccccc21 (configuration not stated),0,5,1,21,·,·,
COc1cccc(CN2CCN(C3CCCC3)CC2)c1OC,0,8,0,61*,4,18,
O=C(CN1CCCCCC1)Nc1ccc(N2CCCC2)cc1,0,-21,0,53*,7,25,
NS(=O)(=O)c1ccc(CCNc2ncnc3c2c(-c2ccccc2)cn3-c2cccc(C(F)(F)F)c2)cc1,-1,8,0,1,·,·,
FC(F)(F)c1ccccc1CN1CCN(Cc2ccc3ccccc3c2)CC1,1,6,0,83*,18,23,
COc1ccc(Br)cc1/C=N/NC(=O)CNc1ccccc1C,0,-4,0,-7,·,·,
S=C(NCc1ccncc1)Nc1cccc(Cl)c1,1,3,0,-14,·,·,
CN1CCN(C(=O)c2ccc(-c3nc(Nc4ccccc4)c4ncn(C5CCCCC5)c4n3)cc2)CC1,1,-14,0,75*,41*,3,AlphaScreen DR=>7.6
Fc1cccc(CN2CCN(Cc3ccccn3)CC2)c1,0,-6,0,71*,11,25,
COC(=O)c1c(NC(=O)c2ccc([N+](=O)[O-])o2)sc(Cc2ccc3c(c2)OCO3)c1C,2,2,0,55*,47*,15,AlphaScreen DR=>6.4
COc1cccc(NC(=O)CSCc2cccc(Cl)c2)c1,-1,-16,0,5,·,·,
CC(NCCCN(C)C)C(=O)NCc1ccco1 (configuration not stated),1,-12,0,57*,7,9,
CCOc1ccc(CC(=O)NC2CCCCC2)cc1OCC,0,-4,1,13,·,·,
COc1cc(CN2CCN(Cc3ccccc3)CC2)cc(OC)c1O,-2,4,0,79*,-35,0,
CC(=O)c1ccc(-c2ccc(/C=C/[N+](=O)[O-])o2)cc1,0,-12,0,69*,56*,31*,
O=C(CCCn1cc([N+](=O)[O-])cn1)NCCc1ccc(Cl)cc1,0,-3,0,-3,·,·,
SMILES,GPR151 activ,TEAD-YAP inh,FBW7 activator,MITF primary,MITF confirm,AS interf ctr,others
COC(=O)c1ccc(NC(=O)CN2CCN(Cc3nc4ccccc4n3C)CC2)cc1,0,2,0,70*,3,20,
Cc1ccc(Cc2cnc(NC(=O)COc3ccccc3C)s2)cc1,0,17,0,10,·,·,
CC(C)c1cccc(OCCOCCNC(C)(C)C)c1,2,14,0,67*,15,12,
C/C(=N\NC(=O)c1cc(-c2cccs2)[nH]n1)c1ccc(O)cc1,-1,-6,0,-10,·,·,
CC1=C(C(=O)O)N2C(=O)[C@@H](NC(=O)[C@H](N)C3=CCC=CC3)C2SC1 (some centres not stated),-1,14,0,11,·,·,
CC(C)CCNS(=O)(=O)c1ccc2c(c1)oc(=O)n2C,-1,4,0,5,·,·,
CCOc1ccc(OCCCNCCOC)cc1,0,0,0,57*,5,11,
COc1ccccc1/C=C/C(=O)c1ccc(O)cc1,-1,-21,0,-5,·,·,
Cc1cccc2cc(CN(Cc3ccc(F)cc3)C(=O)C3CCC3)c3nnnn3c12,0,-9,0,-17,·,·,
O=C(CCC(=O)c1ccc(Cl)cc1)OCc1ccc([N+](=O)[O-])cc1,1,2,0,-4,·,·,
CCc1c(C)sc(NC(NC(=O)c2ccc(Cl)cc2)(C(F)(F)F)C(F)(F)F)c1C#N,1,-5,0,-10,·,·,
O=c1nc(SCc2ccccc2)c2c(n1CCCO)CCCC2,-1,2,0,80*,-3,5,
O=C(c1ccccc1F)N(Cc1ccccc1)c1ccccn1,0,11,0,71*,8,18,
O=C(Cc1cccs1)N1CCC(Cn2cnc3ccccc32)CC1,-1,-7,0,65*,8,10,
Cc1ccccc1CN1CCN(Cc2cccnc2)CC1,-1,3,0,84*,3,24,
COc1cc(CN2CCN(Cc3ccc(OC)c(OC)c3OC)CC2)cc(OC)c1,0,13,0,70*,-11,-5,
C=CCn1c(SCc2cccc(F)c2)nc2cc(C(=O)N3CCOCC3)ccc2c1=O,-1,3,0,-4,·,·,
O=C(NCCc1ccc(F)cc1)C(=O)Nc1cccc(Cl)c1,0,11,0,6,·,·,
COc1ccc2o/c(=N\c3sc4c(c3C#N)CCCC4)c(C(=O)Nc3cccc(C(F)(F)F)c3)cc2c1,1,-3,0,-1,·,·,
c1ccc(CN2CCC(N3CCN(Cc4ccc5c(c4)OCO5)CC3)CC2)cc1,0,10,1,-5,·,·,
CCn1nc(C(=O)Nc2nc3ccccc3s2)cc1C,-9,88*,0,69*,-4,-5,
Cn1c(=O)c(C(=O)NCCNCCO)c(O)c2ccccc21,1,-20,-1,-9,·,·,
NNC(=O)/C(=C/c1ccc2c(c1)OCO2)NC(=O)c1ccccc1Cl,1,-2,0,6,·,·,
CC(C)CC(=O)N1CCN(CCCc2ccccc2)CC1,0,12,0,52*,6,2,
Cc1nn(-c2ccc(N3CCN(C(=O)c4cccs4)CC3)nn2)c(C)c1C,1,13,0,-10,·,·,
CN(C)CCOCCOc1ccccc1-c1ccccc1,1,1,0,87*,41*,22,AlphaScreen DR=>6.5
CCOCCOC(=O)c1[nH]c2c(c1C)C(=O)CC(c1ccc(OCC)cc1)C2 (configuration not stated),0,6,0,4,·,·,
Cc1ccc(C(C)C)c(OCCN(C)C)c1,-1,9,0,54*,6,-1,
